From PubChem BioAssay
AI-2 QS modul – Vibrio harveyi AI-2 quorum sensing modulation; Vibrio harveyi JMH597 AI-2 luminescence/OD600 ratio, 9 h; active compounds read low; strain lacks LuxN and CqsS sensors; 0 = neutral-control median; activity change, % at 7.5 µM; 0.4% of 300,000 active; in the data active = activity change below about -75%, passing the limit was not always enough;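 note: luminescence divided by OD600 gain over 9 h not by final OD600 alone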
PREPL inh – human PREPL enzyme inhibition; Q4J6C6; 0.68% of 320,000 active; inhibition, % at 5.96 µM; AID 2751; recombinant PREPL, fluorescence polarization activity-based probe; in the data active = inhibition above about 43%;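 note: 0% = enzyme with DMSO and 100% = wells lacking enzyme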
CHT allo act – allosteric activators of human choline transporter CHT | Q9GZV3 | CHT-expressing cells, membrane potential dye, choline EC20; active compounds read high; LV-AA mutant CHT in HEK293 cells | B-score at 10 µM | 0.49% of 310,000 active;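 active = initial fluorescence not abnormally high and integrated response B-score, plate-corrected, over 3 SD above library mean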
CHT block – inhibitors of human choline transporter CHT; Q9GZV3; CHT-expressing cells, membrane potential dye, choline response; active compounds read low; B-score at 10 µM; 0.86% of 310,000 active; AID 488975;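 active = B-score over 3 SD under the library average, and starting fluorescence ratio not unusually high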;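 note: choline stimulus applied at its EC90 after an EC20 pre-addition; B-score computed on integrated fluorescence ratio after choline addition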
ALR inh – inhibitors of human sulfhydryl oxidase ALR; P55789; purified ALR, DTT oxidation, H2O2 HRP-luminol luminescence; inhibition, % (test concentration not listed); 3.8% of 290,000 active;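 active = mean replicate inhibition above about 79%, with every replicate also reaching it, limit read from the data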
Target sequence (P55789 whole entry, looked up): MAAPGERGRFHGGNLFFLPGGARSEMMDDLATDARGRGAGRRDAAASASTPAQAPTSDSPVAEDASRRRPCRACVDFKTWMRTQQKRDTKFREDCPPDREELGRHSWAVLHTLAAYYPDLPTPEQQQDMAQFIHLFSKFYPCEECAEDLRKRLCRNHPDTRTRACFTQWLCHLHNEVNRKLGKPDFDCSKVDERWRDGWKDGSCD
* = called active by the depositor; i = inactive; / = not tested or not shown; ! = not confirmed by another sample. A selection: hits, their analogues and other compounds. The true share with any hit is near 5%.

SMILES	AI-2 QS modul	PREPL inh	CHT allo act	CHT block	ALR inh
CCCC(=O)Nc1ccc(Nc2ccccc2)cc1	-58.2	4.7	i	i	99.2*
Nc1nc(SCC(=O)NCCc2ccccc2)[nH]c(=O)c1-c1ccccc1	18.6	-0.9	i	i	-0.8
COc1ccc(N2CCN(c3nc4c(c(=O)[nH]c(=O)n4C)n3Cc3cccc(C)c3)CC2)cc1	16.8	50.8*	i	i	7.7
O=C(O)c1ccc(Nc2ncc([N+](=O)[O-])cc2[N+](=O)[O-])cc1	40.0	-4.3	i	i	-49.9
O=C(O)CSCCc1ccccn1	-4.5	-1.9	i	i	-4.6
CCN(CC)c1ccc(C2CC(=O)Nc3cc(OC)c(OC)cc32)cc1 (centres undefined)	15.8	-0.7	i	i	98.4*
COc1ccc(N2CCN(C(=O)NCc3ccc(OC)c(Cl)c3)CC2)cc1	36.8	4.2	i	i	-57.8
CCOC(=O)c1c(C)[nH]c(N=Nc2ccc(C)cc2)c1C	6.6	22.9	i	i	-12.9
CCOc1cc(CNn2cn[nH]c2=S)cc(Cl)c1OCc1ccccc1F	-1.0	-1.2	i	i	90.4*
O=C(Nc1ccc(Cl)cc1)c1cncs1	8.9	-5.6	i	i	1.8
NS(=O)(=O)c1ccc(N=C2C(=O)Nc3ccccc32)cc1	43.3	0.7	i	i	74.8
Oc1ccc(-c2n[nH]c(=S)n2Cc2ccco2)cc1	22.2	12.4	i	i	90.7*
Cc1ccc(NC(=O)CC(C)S(=O)(=O)c2ccc3c(c2)NC(=O)CO3)c(Cl)c1 (centres undefined)	34.6	-4.3	i	i	-0.4
C(=Nc1cccc2c(N=Cc3ccco3)cccc12)c1ccco1	10.2	55.0*	i	i	2.5
COC(=O)CSC1=NS(=O)(=O)c2ccccc21	47.9	-5.1	i	i	99.8*
O=C(CSc1cccc[n+]1[O-])Nc1cccc(Oc2ccccc2)c1	1.2	3.0	i	i	93.9*
COC(=O)C(NNc1ccccc1)(NC(=O)c1cccc(F)c1)C(F)(F)F (centres undefined)	15.9	-5.2	i	i	57.2
Cn1c(SCC(=O)NCc2ccc(F)cc2)ncc(C(=O)Nc2ccccc2)c1=O	-11.8	9.5	i	i	-1.9
CC1S/C(=N/N=C/c2ccco2)N(Cc2ccc(F)cc2)C1=O (centres undefined)	-7.5	-8.2	i	i	-5.2
COC(=O)C1=NN(N=O)C2(CC(=O)N(c3cc(C)cc(C)c3)C2=O)C1 (centres undefined)	12.5	-9.9	i	i	84.6*
Cc1cc(C)cc(NC(=O)c2ccc([N+](=O)[O-])o2)c1	-110.1*	/	/	/	/
O=C(Nc1c(C(=O)N2CCC(N3CCCCC3)CC2)oc2ccccc12)c1c(F)cccc1F	13.0	-4.8	i	i	-6.0
Oc1ccccc1/C=N/Nc1ncc(Br)cn1	10.7	-4.2	i	i	-3.2
Cc1c(/N=C(\[O-])Nc2ccc(Br)cc2)sn[n+]1C	37.1	-2.5	i	i	-2.8
CCc1nnc(N2C(=O)c3ccc(Oc4ccc([N+](=O)[O-])cc4)cc3C2=O)s1	14.1	8.5	i	i	92.6*
SMILES	AI-2 QS modul	PREPL inh	CHT allo act	CHT block	ALR inh
Cc1ccc(CNC(=O)C(=O)NCC2OCCN2S(=O)(=O)c2ccc(Br)cc2)cc1 (centres undefined)	26.7	3.3	i	i	-2.7
CC(Oc1ccc2c3c(c(=O)oc2c1)CCC3)C(=O)NCc1cccnc1 (centres undefined)	5.4	-1.2	i	i	3.3
CCCCCn1c(Br)nc2c1c(=O)n(CC(N)=O)c(=O)n2C	3.4	7.1	i	i	92.5*
COc1ccc(CS(=O)(=O)/C(Cl)=C(/Cl)C(=O)Nc2ccc(OC)nc2)cc1	30.2	-7.4	i	i	97.9*
CCOc1ccc(NC(=O)CSc2nncc(=O)n2N)cc1	8.9	13.7	i	i	95.7*
CC(C)(C)OC(=O)N1CCC(CC2CC(c3ccccc3)=NO2)(C(=O)NCc2ccccc2)CC1 (centres undefined)	/	10.4	i	i	0.7
O=C(N/N=C/c1ccc(O)cc1)NC12CC3CC(CC(C3)C1)C2	15.7	5.8	i	i	93.3*
CC(NC(=O)CSc1nc(C2CC2)n(-c2ccccc2)n1)c1ccco1 (centres undefined)	/	-1.2	/	/	/
CCOC(=O)c1ccc(NC(=S)Nc2ccc3[nH]c(=O)[nH]c3c2)cc1	11.1	3.2	i	i	79.7*
CN(C)c1ccc(C(=O)c2ccc(N(C)C)c3ccccc23)cc1	6.2	17.8	10.4*	i	-17.0
Oc1ccccc1/C=N/Nc1ccccc1	21.5	-7.7	i	i	98.8*
Cc1ccc(NC(=O)C2CCCN(S(=O)(=O)c3cnc[nH]3)C2)cc1C (centres undefined)	14.0	-1.6	i	i	97.9*
CCC(C)c1ccccc1N1CC(C(=O)N2CCN(C(=O)c3ccco3)CC2)CC1=O (centres undefined)	/	12.5	/	/	-3.5
Cc1cc(-c2c(C)[nH]n(-c3ccccc3)c2=O)n(-c2ccccc2)n1	5.1	13.8	i	i	70.2
CC(Sc1nc(N)cc(=O)[nH]1)C(=O)Nc1sc2c(c1C#N)CCCC2 (centres undefined)	43.7	-9.3	i	i	92.2*
O=C1CN(/N=C/c2ccc([N+](=O)[O-])o2)C(=O)N1	-89.3*	3.8	i	i	-22.2
CC(=O)Nc1ccc(Nc2ccccc2)cc1	11.5	-9.4	i	i	98.8*
CCOc1ccc(C(=O)NCC(=O)NCCCSc2ccccc2)cc1OCC	54.0	2.7	i	i	3.0
COc1ccc(C(=O)c2cc([N+](=O)[O-])ccc2N2CCCC2)cc1	22.1	-0.1	i	i	-0.6
Cc1cc(C)nc(NC(=O)c2cc([N+](=O)[O-])cc([N+](=O)[O-])c2)n1	5.8	9.5	7.22*	i	-6.5
O=C1ON=C(c2ccc([N+](=O)[O-])cc2)/C1=C/c1ccccc1O	9.9	/	i	i	98.3*
COc1ccc(N2CCN(C(=O)C3CCCN(c4ncnc5c4nc4n5CCCCC4)C3)CC2)cc1 (centres undefined)	19.1	6.3	i	i	59.7
CSc1nnc2c(n1)OC1(Nc3ccccc3-2)C(=O)Nc2ccccc21 (centres undefined)	22.7	0.8	i	i	/
COC(=O)[C@@]12CCCCN1[C@H](c1ccc(-c3ccc(C(C)=O)cc3)c(OC)c1)[C@@H]1C(=O)N(C)C(=O)[C@@H]12	5.2	-8.2	i	i	0.6
COc1ccc(-c2nc(CS(=O)CC(=O)NCc3cccnc3)c(C)o2)cc1 (centres undefined)	13.7	5.1	i	i	99.4*
CC(CCc1ccccc1)NC(=O)CCNS(=O)(=O)c1ccccc1C(F)(F)F (centres undefined)	/	-0.2	/	/	/
CC(C)CCNC(=S)Nc1ccccn1	12.8	0.9	i	i	91.2*
Clc1cccc(-c2nnc(SC/C=C/c3ccccc3)n2Cc2ccco2)c1	-6.4	3.9	7.3*	i	0.3
